# The supplement of paper PMC4466140
# Key:
# Assay in all cases: SPOT peptide array binding signal intensity (averaged, normalized) (arbitrary units (background-subtracted, floor 0; scale differs between SH3 domains)); higher = stronger binding of the SH3 domain to the peptide
# CaNbp2 = biological target: CaNbp2
# How it was run: (§1)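 Spot intensities were captured after detection with anti-GST antibody, an HRP-linked anti-mouse secondary and luminol, and quantified with Genespotter. The probes were GST-fused SH3 domains from four yeast species, produced in E. coli BL21(DE3), purified on glutathione Sepharose and incubated at 10 μg/ml overnight at 4°C on cellulose-bound synthetic 15-mer peptides with cysteines replaced by serines. Binding signal is the normalized, background-subtracted spot intensity averaged over replicates, and its arbitrary units differ between domains.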
# CaRvs167 = biological target: CaRvs167
# How it was run: as §1
# CaRvs167-3 = biological target: CaRvs167-3
# How it was run: as §1
# CaSho1 = biological target: CaSho1
# How it was run: as §1
# CaSla1-D1-D2 = biological target: CaSla1-D1-D2
# How it was run: as §1
# CaSla1-D3 = biological target: CaSla1-D3
# How it was run: as §1
# ScAbp1 = biological target: ScAbp1
# How it was run: as §1
# ScBbc1 = biological target: ScBbc1
# How it was run: as §1
# ScBem1-D1 = biological target: ScBem1-D1
# How it was run: as §1
# ScBzz1-D1 = biological target: ScBzz1-D1
# How it was run: as §1
# ScBzz1-D2 = biological target: ScBzz1-D2
# How it was run: as §1
# ScCyk3 = biological target: ScCyk3
# How it was run: as §1
# ScFus1 = biological target: ScFus1
# How it was run: as §1
# ScHof1 = biological target: ScHof1
# How it was run: as §1
# ScHse1 = biological target: ScHse1
# How it was run: as §1
# ScLsb1 = biological target: ScLsb1
# How it was run: as §1
# ScLsb2 = biological target: ScLsb2
# How it was run: as §1
# ScLsb3 = biological target: ScLsb3
# How it was run: as §1
# ScLsb4 = biological target: ScLsb4
# How it was run: as §1
# ScMyo3 = biological target: ScMyo3
# How it was run: as §1
# ScMyo5 = biological target: ScMyo5
# How it was run: as §1
# ScNbp2 = biological target: ScNbp2
# How it was run: as §1
# ScPex13 = biological target: ScPex13
# How it was run: as §1
# ScRvs167 = biological target: ScRvs167
# How it was run: as §1
# ScSho1 = biological target: ScSho1
# How it was run: as §1
# ScSla1-D1-D2 = biological target: ScSla1-D1-D2
# How it was run: as §1
# ScSla1-D3 = biological target: ScSla1-D3
# How it was run: as §1
# SpAbp1-D1 = biological target: SpAbp1-D1
# How it was run: as §1
# SpBbc1 = biological target: SpBbc1
# How it was run: as §1
# SpBzz1-D1 = biological target: SpBzz1-D1
# How it was run: as §1
# SpBzz1-D2 = biological target: SpBzz1-D2
# How it was run: as §1
# SpCyk3 = biological target: SpCyk3
# How it was run: as §1
# SpHof1 = biological target: SpHof1
# How it was run: as §1
# SpHof1-2 = biological target: SpHof1-2
# How it was run: as §1
# SpHof1-3 = biological target: SpHof1-3
# How it was run: as §1
# SpHse1 = biological target: SpHse1
# How it was run: as §1
# SpLsb1 = biological target: SpLsb1
# How it was run: as §1
# SpLsb4 = biological target: SpLsb4
# How it was run: as §1
# SpMyo1 = biological target: SpMyo1
# How it was run: as §1
# SpNbp2 = biological target: SpNbp2
# How it was run: as §1
# SpPex13 = biological target: SpPex13
# How it was run: as §1
# SpRvs167 = biological target: SpRvs167
# How it was run: as §1
# SpSla1-D1-D2 = biological target: SpSla1-D1-D2
# How it was run: as §1
# SpSla1-D3 = biological target: SpSla1-D3
# How it was run: as §1
# AgAbp1 = biological target: AgAbp1
# How it was run: as §1
# AgBbc1 = biological target: AgBbc1
# How it was run: as §1
# AgBem1-D1 = biological target: AgBem1-D1
# How it was run: as §1
# AgBzz1-D1 = biological target: AgBzz1-D1
# How it was run: as §1
# AgBzz1-D2 = biological target: AgBzz1-D2
# How it was run: as §1
# AgCyk3 = biological target: AgCyk3
# How it was run: as §1
# AgFus1 = biological target: AgFus1
# How it was run: as §1
# AgHof1 = biological target: AgHof1
# How it was run: as §1
# AgHse1 = biological target: AgHse1
# How it was run: as §1
# AgLsb1 = biological target: AgLsb1
# How it was run: as §1
# AgLsb4 = biological target: AgLsb4
# How it was run: as §1
# AgMyo5 = biological target: AgMyo5
# How it was run: as §1
# AgNbp2 = biological target: AgNbp2
# How it was run: as §1
# AgRvs167 = biological target: AgRvs167
# How it was run: as §1
# AgSho1 = biological target: AgSho1
# How it was run: as §1
# AgSla1-D1-D2 = biological target: AgSla1-D1-D2
# How it was run: as §1
# AgSla1-D3 = biological target: AgSla1-D3
# How it was run: as §1
# CaAbp1-D1 = biological target: CaAbp1-D1
# How it was run: as §1
# CaAbp1-D2 = biological target: CaAbp1-D2
# How it was run: as §1
# CaBbc1 = biological target: CaBbc1
# How it was run: as §1
# CaBem1-D1 = biological target: CaBem1-D1
# How it was run: as §1
# CaBzz1-D1 = biological target: CaBzz1-D1
# How it was run: as §1
# CaBzz1-D2 = biological target: CaBzz1-D2
# How it was run: as §1
# CaCyk3 = biological target: CaCyk3
# How it was run: as §1
# CaFus1 = biological target: CaFus1
# How it was run: as §1
# CaHof1 = biological target: CaHof1
# How it was run: as §1
# CaHse1 = biological target: CaHse1
# How it was run: as §1
# CaLsb1 = biological target: CaLsb1
# How it was run: as §1
# CaLsb4 = biological target: CaLsb4
# How it was run: as §1
# CaMyo5 = biological target: CaMyo5
# How it was run: as §1
binder,measurement,setting,value
SAPDIPPRSPNRNAH,SPOT peptide array binding signal intensity,CaNbp2,≤ 0
same,SPOT peptide array binding signal intensity,CaRvs167,321
same,SPOT peptide array binding signal intensity,CaRvs167-3,1
same,SPOT peptide array binding signal intensity,CaSho1,≤ 0
same,SPOT peptide array binding signal intensity,CaSla1-D1-D2,290
same,SPOT peptide array binding signal intensity,CaSla1-D3,≤ 0
same,SPOT peptide array binding signal intensity,ScAbp1,4.5
same,SPOT peptide array binding signal intensity,ScBbc1,35.8
same,SPOT peptide array binding signal intensity,ScBem1-D1,≤ 0
same,SPOT peptide array binding signal intensity,ScBzz1-D1,≤ 0
same,SPOT peptide array binding signal intensity,ScBzz1-D2,≤ 0
same,SPOT peptide array binding signal intensity,ScCyk3,≤ 0
same,SPOT peptide array binding signal intensity,ScFus1,≤ 0
same,SPOT peptide array binding signal intensity,ScHof1,≤ 0
same,SPOT peptide array binding signal intensity,ScHse1,17.5
same,SPOT peptide array binding signal intensity,ScLsb1,763
same,SPOT peptide array binding signal intensity,ScLsb2,1090
same,SPOT peptide array binding signal intensity,ScLsb3,5380
same,SPOT peptide array binding signal intensity,ScLsb4,936
same,SPOT peptide array binding signal intensity,ScMyo3,≤ 0
same,SPOT peptide array binding signal intensity,ScMyo5,≤ 0
same,SPOT peptide array binding signal intensity,ScNbp2,57
same,SPOT peptide array binding signal intensity,ScPex13,130
same,SPOT peptide array binding signal intensity,ScRvs167,1360
same,SPOT peptide array binding signal intensity,ScSho1,13.5
same,SPOT peptide array binding signal intensity,ScSla1-D1-D2,134
same,SPOT peptide array binding signal intensity,ScSla1-D3,≤ 0
same,SPOT peptide array binding signal intensity,SpAbp1-D1,≤ 0
same,SPOT peptide array binding signal intensity,SpBbc1,3.5
same,SPOT peptide array binding signal intensity,SpBzz1-D1,≤ 0
same,SPOT peptide array binding signal intensity,SpBzz1-D2,≤ 0
same,SPOT peptide array binding signal intensity,SpCyk3,≤ 0
same,SPOT peptide array binding signal intensity,SpHof1,0.75
same,SPOT peptide array binding signal intensity,SpHof1-2,≤ 0
same,SPOT peptide array binding signal intensity,SpHof1-3,1
same,SPOT peptide array binding signal intensity,SpHse1,12
same,SPOT peptide array binding signal intensity,SpLsb1,540
same,SPOT peptide array binding signal intensity,SpLsb4,6620
same,SPOT peptide array binding signal intensity,SpMyo1,≤ 0
same,SPOT peptide array binding signal intensity,SpNbp2,59.5
same,SPOT peptide array binding signal intensity,SpPex13,≤ 0
same,SPOT peptide array binding signal intensity,SpRvs167,1600
same,SPOT peptide array binding signal intensity,SpSla1-D1-D2,≤ 0
same,SPOT peptide array binding signal intensity,SpSla1-D3,≤ 0
TPTSGPPLLPPRNTM,SPOT peptide array binding signal intensity,AgAbp1,≤ 0
same,SPOT peptide array binding signal intensity,AgBbc1,128
same,SPOT peptide array binding signal intensity,AgBem1-D1,≤ 0
same,SPOT peptide array binding signal intensity,AgBzz1-D1,15
same,SPOT peptide array binding signal intensity,AgBzz1-D2,≤ 0
same,SPOT peptide array binding signal intensity,AgCyk3,6
same,SPOT peptide array binding signal intensity,AgFus1,≤ 0
same,SPOT peptide array binding signal intensity,AgHof1,21.2
same,SPOT peptide array binding signal intensity,AgHse1,65.5
same,SPOT peptide array binding signal intensity,AgLsb1,778
same,SPOT peptide array binding signal intensity,AgLsb4,5100
same,SPOT peptide array binding signal intensity,AgMyo5,124
same,SPOT peptide array binding signal intensity,AgNbp2,≤ 0
same,SPOT peptide array binding signal intensity,AgRvs167,801
same,SPOT peptide array binding signal intensity,AgSho1,≤ 0
same,SPOT peptide array binding signal intensity,AgSla1-D1-D2,≤ 0
same,SPOT peptide array binding signal intensity,AgSla1-D3,0.5
same,SPOT peptide array binding signal intensity,CaAbp1-D1,≤ 0
same,SPOT peptide array binding signal intensity,CaAbp1-D2,≤ 0
same,SPOT peptide array binding signal intensity,CaBbc1,153
same,SPOT peptide array binding signal intensity,CaBem1-D1,0.5
same,SPOT peptide array binding signal intensity,CaBzz1-D1,91
same,SPOT peptide array binding signal intensity,CaBzz1-D2,33.5
same,SPOT peptide array binding signal intensity,CaCyk3,1
same,SPOT peptide array binding signal intensity,CaFus1,25
same,SPOT peptide array binding signal intensity,CaHof1,4.75
same,SPOT peptide array binding signal intensity,CaHse1,100
same,SPOT peptide array binding signal intensity,CaLsb1,5.5
same,SPOT peptide array binding signal intensity,CaLsb4,5320
same,SPOT peptide array binding signal intensity,CaMyo5,36.8
same,SPOT peptide array binding signal intensity,CaNbp2,21
same,SPOT peptide array binding signal intensity,CaRvs167,2460
same,SPOT peptide array binding signal intensity,CaRvs167-3,≤ 0
same,SPOT peptide array binding signal intensity,CaSho1,5.5
same,SPOT peptide array binding signal intensity,CaSla1-D1-D2,185
same,SPOT peptide array binding signal intensity,CaSla1-D3,23.8
same,SPOT peptide array binding signal intensity,ScAbp1,≤ 0
same,SPOT peptide array binding signal intensity,ScBbc1,1
same,SPOT peptide array binding signal intensity,ScBem1-D1,≤ 0
same,SPOT peptide array binding signal intensity,ScBzz1-D1,3
same,SPOT peptide array binding signal intensity,ScBzz1-D2,≤ 0
same,SPOT peptide array binding signal intensity,ScCyk3,2
same,SPOT peptide array binding signal intensity,ScFus1,≤ 0
same,SPOT peptide array binding signal intensity,ScHof1,8
same,SPOT peptide array binding signal intensity,ScHse1,≤ 0
same,SPOT peptide array binding signal intensity,ScLsb1,1070
same,SPOT peptide array binding signal intensity,ScLsb2,65.5
same,SPOT peptide array binding signal intensity,ScLsb3,6040
same,SPOT peptide array binding signal intensity,ScLsb4,6540
same,SPOT peptide array binding signal intensity,ScMyo3,538
same,SPOT peptide array binding signal intensity,ScMyo5,80
same,SPOT peptide array binding signal intensity,ScNbp2,≤ 0
same,SPOT peptide array binding signal intensity,ScPex13,1680
same,SPOT peptide array binding signal intensity,ScRvs167,2570
same,SPOT peptide array binding signal intensity,ScSho1,1.5
same,SPOT peptide array binding signal intensity,ScSla1-D1-D2,268
same,SPOT peptide array binding signal intensity,ScSla1-D3,51.5
same,SPOT peptide array binding signal intensity,SpAbp1-D1,3
same,SPOT peptide array binding signal intensity,SpBbc1,≤ 0
same,SPOT peptide array binding signal intensity,SpBzz1-D1,176
